Consider 110 sequences from the supplement of paper PMC3334620.

Over roughly 33,000 sequences, “E-score (-0.5 to 0.5)” has its median near -0.012; the highest 2% begin near 0.27. Many of the other results were omitted from the sample, so the highest values are more common in it than they were.

The assay concerns the target T1, Vhr1 (UniProt P40522).
T1 sequence: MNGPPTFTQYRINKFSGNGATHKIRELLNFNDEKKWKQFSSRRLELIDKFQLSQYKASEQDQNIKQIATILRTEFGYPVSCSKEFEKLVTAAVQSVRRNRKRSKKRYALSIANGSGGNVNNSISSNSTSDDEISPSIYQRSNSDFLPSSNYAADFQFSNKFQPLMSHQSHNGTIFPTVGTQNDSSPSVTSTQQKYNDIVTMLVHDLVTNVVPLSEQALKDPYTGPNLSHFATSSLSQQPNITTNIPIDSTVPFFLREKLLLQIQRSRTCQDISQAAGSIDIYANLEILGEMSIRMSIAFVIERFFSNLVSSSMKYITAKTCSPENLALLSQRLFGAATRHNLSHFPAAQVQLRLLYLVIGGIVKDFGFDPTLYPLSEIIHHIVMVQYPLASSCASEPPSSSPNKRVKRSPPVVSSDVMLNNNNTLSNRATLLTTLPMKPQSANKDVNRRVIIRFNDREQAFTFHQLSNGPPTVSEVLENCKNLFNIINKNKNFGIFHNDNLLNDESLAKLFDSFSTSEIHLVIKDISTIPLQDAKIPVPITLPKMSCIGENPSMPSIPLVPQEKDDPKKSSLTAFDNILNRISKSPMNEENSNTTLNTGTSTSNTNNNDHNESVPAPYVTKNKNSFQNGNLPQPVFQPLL
Nature of the assay: PBM E-score (8-mer binding enrichment) (E-score (-0.5 to 0.5)); higher = stronger / more preferred TF binding. To be noted: protein concentration: 200 nM; construct: GST-full length. In outline: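 GST-tagged yeast TFs (full-length or DNA-binding domain) were made by PURExpress in vitro transcription/translation and applied at about 100-200 nM to universal all-10-mer Agilent arrays. The arrays were made double-stranded by primer extension, on fresh or once-stripped slides. Bound protein was detected with fluorescent anti-GST, and scans were normalised with masliner. Each ungapped eight-base word, pooled with its reverse complement, received an E-score (modified Wilcoxon-Mann-Whitney statistic) from the Universal PBM Analysis Suite.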
Turning to GTGGGTAA, the “PBM E-score” value was 0.138.
Then GCAGAACA, with 0.091; and CCTCACCC, with 0.0394; and TGTCATAA, with -0.0558.
For the sequence CTCAATAC, the “PBM E-score” value was found to be 0.226.
Regarding GCGGGTCA, the “PBM E-score” value was found to be 0.308.
For CCGCCCCG, the “PBM E-score” value is 0.365.
For the sequence CGTCGACG, the “PBM E-score” value stood at 0.161.
Under CAATCAGG stands 0.0706; under CATTCGCC, 0.00808.
Then AGAGCGCT, with -0.249; and ACCGCGCT, with 0.0474; and CGGTCATC, with 0.124.
Under CAATCACG stands 0.211; under ATTAATCA, 0.217.
For the sequence ACTATGAA, the “PBM E-score” value was 0.0955.
On to GATTCCGA, for which the “PBM E-score” value is 0.287.
For AAGTTCGG, the “PBM E-score” value was determined as -0.155.
Then ATATTTAG, with -0.00388; and AAGAGTGG, with -0.0723.
In the case of ACGACTCG, the “PBM E-score” value worked out at 0.327.
Then AGTAATCG, with 0.141.
Then ATGAAACC, with 0.137; and ACATATCG, with 0.191; and CAATCATA, with 0.317.
For the sequence GGGCCAAC, the “PBM E-score” value came to -0.157.
Consider CTCAATCC, for which the “PBM E-score” value turned out to be -0.0448.
Then AGTGCGCA, with 0.112; and ATCCAAGC, with 0.0358; and ATGATATC, with 0.0491.
On to ATGACTAG, for which the “PBM E-score” value was 0.369.
Then GGTAATGA, with 0.023.
Then ACGATAAT, with 0.0207; and AGTCATTC, with 0.384.
Under GGTCATAC stands 0.0467; under CCACGTCA, -0.165.
Consider AAAGTTCG, for which the “PBM E-score” value was -0.228.
Under AAATCAGC stands 0.121; under CCCATTCG, 0.00579; under CTGGGTAC, 0.196.
With ATTAGTCC, the “PBM E-score” value was 0.122.
Under TACGTCAA stands -0.139.
For the sequence AGCTGACG, the “PBM E-score” value is -0.12.
Then AACTCGTA, with 0.0622.
Then ATAGGGTC, with 0.197; and CAGGGGCC, with -0.184.
Then AGATTCAA, with -0.133.
On to ACCGCCCC, for which the “PBM E-score” value worked out at 0.325.
Then CAGGGTGA, with 0.114; and AAGTCAAC, with -0.00442.
Then CCGCCCGG, with 0.0777; and GGACTACA, with 0.146.
For CATGATTA, the “PBM E-score” value worked out at 0.369.
CCGACTTA: the “PBM E-score” value was -0.0517.
Under CCTATGAC stands 0.0237; under AATGATGC, 0.0924; under GCTTGCAA, 0.0649.
Turning to AATCACCC, the “PBM E-score” value is 0.38.
As to AGGGAGTG, the “PBM E-score” value amounted to 0.042.
Under ATCACTCA stands 0.234; under ACTGCAGA, -0.0788.
Under ATGATTTC stands 0.249; under ATAGTGTC, 0.13.
For the sequence ACGCCTTG, the “PBM E-score” value came to -0.0936.
In the case of GAATCAGC, the “PBM E-score” value came out at 0.307.
Under CCCGCCCC stands 0.329; under AATCTCTC, -0.0867; under CATAATCC, 0.105.
Under AGTCCCCG stands 0.0704.
Under CGAGTCCC stands 0.186; under GTGCAAAC, -0.0932.
On to CGTGGTGA, for which the “PBM E-score” value turned out to be -0.158.
With AGTCAGTG, the “PBM E-score” value was 0.375.
Regarding ATGACCCA, the “PBM E-score” value was 0.362.
For ACTCCACG, the “PBM E-score” value was -0.104.
For AAAGCGTA, the “PBM E-score” value is -0.183.
As for AGTCACTA, the “PBM E-score” value amounted to 0.366.
Then CCGCAGTC, with 0.274.
On to ATACTACG, for which the “PBM E-score” value was -0.0642.
Under ATGACTTG stands 0.268.
As for GCAGTCTA, the “PBM E-score” value was determined as -0.0301.
As to ACATGTGG, the “PBM E-score” value was found to be 0.278.
Under CGAATAAG stands 0.0236; under GTATTGGA, -0.184.
Under AACCGCGT stands 0.0481.
Turning to ATTGAGAC, the “PBM E-score” value was 0.18.
Under ACCCGCGT stands 0.00191; under TGACTCAA, 0.468.
As to GATATGCA, the “PBM E-score” value worked out at -0.0288.
Under CAGATTCG stands 0.069; under AATTAATA, 0.102.
For ACTACACG, the “PBM E-score” value was determined as 0.221.
Then ACGAATCA, with 0.336; and ATGATATA, with 0.0327; and AGTCACAT, with 0.402.
In the case of CGTCATCA, the “PBM E-score” value was found to be 0.0722.
Consider AAACAAGA, for which the “PBM E-score” value was found to be 0.121.
Consider CAGCAAGA, for which the “PBM E-score” value is -0.0328.
Under TCGAATCA stands 0.253.
For the sequence TCCAGAAA, the “PBM E-score” value is -0.0568.
Under CTGACCCA stands 0.0712.
Under ATGGAGTA stands 0.185.
Then AGGGGCGC, with 0.0808.
For GGAAACGA, the “PBM E-score” value is 0.0811.
In the case of TGGATCCA, the “PBM E-score” value is -0.0454.
Under AGTCATCG stands 0.44.
Under ATGCATGA stands 0.165.
GGTCAGGA: the “PBM E-score” value is 0.0179.
Under AGCTGCGG stands -0.115.
With CCGGAGTA, the “PBM E-score” value was 0.0674.
